Holding throughout (conditions): mRNA level, 48 h; actives raise or lower the signal
Read-out in experiment [1]: Insulin Like Growth Factor 1 (IGF1), IGF1 (gene 3479)
As to the kind of experiment: LTEA_HepaRG_IGF1: Life Technologies and Expression Analysis (LTEA) Assay for Insulin Like Growth Factor 1 (IGF1) using HepaRG (AID 2283506). The method, boiled down:
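Endpoint: IGF1 mRNA change by qRT-PCR, housekeeping-normalized, fitted bidirectionally relative to 0.5% DMSO vehicle. Human HepaRG cells were treated 48 h in serum-free induction medium, eight half-log concentrations topping at 100 uM.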

Read-out in experiment [2]: Intercellular Adhesion Molecule 1 (ICAM1), ICAM1 (gene 3383)
As to the kind of experiment: LTEA_HepaRG_ICAM1: Life Technologies and Expression Analysis (LTEA) Assay for Intercellular Adhesion Molecule 1 (ICAM1) using HepaRG (AID 2283507). An outline of the steps: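 Readout is qRT-PCR mRNA level, normalized to three housekeeping genes and fitted bidirectionally against 0.5% DMSO vehicle. Human HepaRG cultures received compound for 48 h, top concentration 100 uM with half-log dilutions.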

Read-out in experiment [3]: Insulin-like growth factor-binding protein 1 (IGFBP1), IGFBP1 (gene 3484)
Put plainly: LTEA_HepaRG_IGFBP1: Life Technologies and Expression Analysis (LTEA) Assay for Insulin-like growth factor-binding protein 1 (IGFBP1) using HepaRG (AID 2283508). The method, boiled down:
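Thawed HepaRG cells are plated for 48 h, switched to serum-free induction medium, then dosed in duplicate for another 48 h (100 uM top, half-log steps). Lysates in RLT go to qRT-PCR, and gain or loss of signal is fitted relative to vehicle.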

Read-out in experiment [4]: Interleukin 6 (IL6), IL6 (gene 3569)
Put plainly: LTEA_HepaRG_IL6: Life Technologies and Expression Analysis (LTEA) Assay for Interleukin 6 (IL6) using HepaRG (AID 2283509). The method, boiled down: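 Changes in IL6 mRNA, up or down relative to 0.5% DMSO controls, were derived from concentration-response curves in human HepaRG cells treated for 48 h at up to 100 uM, with ACTB, GAPDH and POLR2A as normalizers.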

Read-out in experiment [5]: Interleukin 6 Receptor (IL6R), IL6R (gene 3570)
Put plainly: LTEA_HepaRG_IL6R: Life Technologies and Expression Analysis (LTEA) Assay for Interleukin 6 Receptor (IL6R) using HepaRG (AID 2283510). The method, boiled down: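 In this HepaRG screen, test chemicals act on cells for 48 h at up to 100 uM (eight half-log points, duplicate wells). IL6R expression is quantified by qRT-PCR after normalization to ACTB, GAPDH and POLR2A, with DMSO as baseline.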

Read-out in experiment [6]: Potassium channel subfamily K member 1 (KCNK1), KCNK1 (gene 3775)
Put plainly: LTEA_HepaRG_KCNK1: Life Technologies and Expression Analysis (LTEA) Assay for Potassium channel subfamily K member 1 (KCNK1) using HepaRG (AID 2283511). The method, boiled down: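 Human HepaRG cultures receive test chemicals for 48 h in 0.5% DMSO, top concentration 100 uM with half-log dilutions. Induction or suppression of KCNK1 mRNA relative to DMSO is derived by bidirectional fitting of qRT-PCR data.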

Read-out in experiment [7]: Keratin 19 (KRT19), KRT19 (gene 3880)
Put plainly: LTEA_HepaRG_KRT19: Life Technologies and Expression Analysis (LTEA) Assay for Keratin 19 (KRT19) using HepaRG (AID 2283512). An outline of the steps: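 KRT19 transcript levels, measured by Fluidigm qRT-PCR against three housekeeping genes, are fitted for gain or loss of signal relative to DMSO. Human HepaRG cells receive test chemicals (top 100 uM, half-log steps, 0.5% DMSO) for 48 hours.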

Read-out in experiment [8]: Lipase C (LIPC), LIPC (gene 3990)
As to the kind of experiment: LTEA_HepaRG_LIPC: Life Technologies and Expression Analysis (LTEA) Assay for Lipase C (LIPC) using HepaRG (AID 2283514). An outline of the steps: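 In this multiplexed gene-expression screen, human HepaRG cultures received test chemicals for 48 h across eight concentrations with 100 uM highest, in duplicate. Values reflect LIPC mRNA induction or suppression versus DMSO vehicle, from normalized qRT-PCR.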

Read-out in experiment [9]: Lipoprotein lipase (LPL), LPL (gene 4023)
Put plainly: LTEA_HepaRG_LPL: Life Technologies and Expression Analysis (LTEA) Assay for Lipoprotein lipase (LPL) using HepaRG (AID 2283515). An outline of the steps:
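Concentration-response testing used half-log steps from 100 uM in 0.5% DMSO on human HepaRG cells, 48 h, duplicate wells. Phenobarbital 1 mM served as induction control; LPL mRNA was normalized to ACTB, GAPDH, POLR2A.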

Read-out in experiment [10]: MicroRNA 122 (MIR122), gene 406906
Put plainly: LTEA_HepaRG_MIR122: Life Technologies and Expression Analysis (LTEA) Assay for MicroRNA 122 (MIR122) using HepaRG (AID 2283516). Also: the transcript read is the microRNA miR-122. An outline of the steps:
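Changes in transcript abundance, up or down relative to 0.5% DMSO vehicle, were scored after 48 h chemical treatment of HepaRG cells (maximum 100 uM). Quantification used TaqMan qRT-PCR normalized to housekeeping genes.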

Read-out in experiment [11]: matrix metalloproteinase-10 (MMP10), MMP10 (gene 4319)
Put plainly: LTEA_HepaRG_MMP10: Life Technologies and Expression Analysis (LTEA) Assay for matrix metalloproteinase-10 (MMP10) using HepaRG (AID 2283517). An outline of the steps:
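In differentiated HepaRG cultures kept in 0.5% DMSO, test chemicals act for 48 h over an eight-point range with a top dose of 100 uM. Expression is then quantified by TaqMan RT-PCR against ACTB, GAPDH and POLR2A.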

Read-out in another experiment: MYC, MYC (gene 4609)
Put plainly: LTEA_HepaRG_MYC: Life Technologies and Expression Analysis (LTEA) Assay for MYC using HepaRG (AID 2283518). An outline of the steps: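 HepaRG, ~100,000 cells/well, collagen I; 48 h plating; serum-free induction medium; 48 h dosing, duplicate, 100 uM top, half-log, 0.5% DMSO; total RNA → qRT-PCR MYC; gain/loss fit vs DMSO.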

Read-out in experiment [12]: Paternally Expressed 10 (PEG10), PEG10 (gene 23089)
As to the kind of experiment: LTEA_HepaRG_PEG10: Life Technologies and Expression Analysis (LTEA) Assay for Paternally Expressed 10 (PEG10) using HepaRG (AID 2283520). An outline of the steps:
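After 48 h exposure of differentiated HepaRG cells (0.5% DMSO vehicle, eight concentrations up to 100 uM, duplicates), PEG10 mRNA was measured by TaqMan qRT-PCR. Values were normalised to endogenous control genes and analysed bidirectionally against vehicle.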

Read-out in experiment [13]: Protein phosphatase 2A (PPP2R4), PTPA (gene 5524)
As to the kind of experiment: LTEA_HepaRG_PPP2R4: Life Technologies and Expression Analysis (LTEA) Assay for Protein phosphatase 2A (PPP2R4) using HepaRG (AID 2283522). An outline of the steps: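 Using HepaRG cultures maintained in 0.5% DMSO, chemicals are tested 48 h at up to 100 uM in duplicate. Induction or suppression of PPP2R4 mRNA, measured by qRT-PCR, is fitted bidirectionally against the vehicle baseline.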

Read-out in experiment [14]: Phosphatase and tensin (PTEN), PTEN (gene 5728)
As to the kind of experiment: LTEA_HepaRG_PTEN: Life Technologies and Expression Analysis (LTEA) Assay for Phosphatase and tensin (PTEN) using HepaRG (AID 2283523). An outline of the steps: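 Expression of PTEN is quantified in the human liver line HepaRG following two days of dosing (top concentration 100 uM, half-log dilutions, 0.5% DMSO). Values derive from bidirectional curve fitting relative to DMSO controls.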

Read-out in experiment [15]: solute carrier (SLC22A1), SLC22A1 (gene 6580)
Put plainly: LTEA_HepaRG_SLC22A1: Life Technologies and Expression Analysis (LTEA) Assay for solute carrier (SLC22A1) using HepaRG (AID 2283524). The method, boiled down:
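Transcript induction or suppression of SLC22A1 in human HepaRG cultures is scored after 48 h chemical treatment, with DMSO (0.5%) as baseline for bidirectional fitting. Concentrations span eight half-log points topping at 100 uM.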

Read-out in experiment [16]: Pyruvate Dehydrogenase Kinase 4 (PDK4), PDK4 (gene 5166)
As to the kind of experiment: LTEA_HepaRG_PDK4: Life Technologies and Expression Analysis (LTEA) Assay for Pyruvate Dehydrogenase Kinase 4 (PDK4) using HepaRG (AID 2283525). An outline of the steps:
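Eight-point, half-log concentration series (max 100 uM, 0.5% DMSO) applied to differentiated HepaRG cells for 48 h in duplicate. Endpoint: PDK4 mRNA induction or repression by qRT-PCR against DMSO baseline.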

Read-out in experiment [17]: JUN Transcription Factor, JUN (gene 3725)
As to the kind of experiment: LTEA_HepaRG_JUN: Life Technologies and Expression Analysis (LTEA) Assay for JUN Transcription Factor using HepaRG (AID 2283513). An outline of the steps: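 Gene-expression endpoint: JUN mRNA (qRT-PCR, normalized to three reference genes) in HepaRG cultures treated 48 h with chemicals, duplicate wells, 100 uM maximum with half-log dilutions; bidirectional fitting relative to 0.5% DMSO.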

Read-out in experiment [18]: matrix metalloproteinase-3 (MMP3), MMP3 (gene 4314)
As to the kind of experiment: LTEA_HepaRG_MMP3: Life Technologies and Expression Analysis (LTEA) Assay for matrix metalloproteinase-3 (MMP3) using HepaRG (AID 2283519). The method, boiled down:
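Human liver HepaRG cultures received chemicals (top concentration 100 uM, 0.5% DMSO) for 48 h in duplicate. MMP3 mRNA induction or loss was then assessed via TaqMan qRT-PCR with housekeeping-gene normalisation.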

Read-out in experiment [19]: Nuclear factor NF-kappa-B p105 subunit (Homo sapiens) (UniProt P19838)
As to the kind of experiment: LTEA_HepaRG_NFKB1: Life Technologies and Expression Analysis (LTEA) Assay for Nuclear Factor Kappa B Subunit 1 (NFKB1) using HepaRG (AID 2283521).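 Also: differentiated human HepaRG liver cells in serum-free induction medium; TaqMan qRT-PCR transcript normalised to ACTB GAPDH and POLR2A housekeeping genes.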 An outline of the steps:
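HepaRG, 48 h exposure; 8-pt half-log series from 100 uM in 0.5% DMSO; duplicates. Readout: NFKB1 mRNA by qRT-PCR (Fluidigm arrays), housekeeping-normalized. Gain/loss fit vs DMSO baseline.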

Active and inactive are the calls of the source. The calls were made as follows: active = hit-call score of the fitted dose curve at least 0.9, where 1 is the maximum; inactive = score below 0.9.

Sequence of Nuclear factor NF-kappa-B p105 subunit (Homo sapiens) (P19838 whole entry, looked up): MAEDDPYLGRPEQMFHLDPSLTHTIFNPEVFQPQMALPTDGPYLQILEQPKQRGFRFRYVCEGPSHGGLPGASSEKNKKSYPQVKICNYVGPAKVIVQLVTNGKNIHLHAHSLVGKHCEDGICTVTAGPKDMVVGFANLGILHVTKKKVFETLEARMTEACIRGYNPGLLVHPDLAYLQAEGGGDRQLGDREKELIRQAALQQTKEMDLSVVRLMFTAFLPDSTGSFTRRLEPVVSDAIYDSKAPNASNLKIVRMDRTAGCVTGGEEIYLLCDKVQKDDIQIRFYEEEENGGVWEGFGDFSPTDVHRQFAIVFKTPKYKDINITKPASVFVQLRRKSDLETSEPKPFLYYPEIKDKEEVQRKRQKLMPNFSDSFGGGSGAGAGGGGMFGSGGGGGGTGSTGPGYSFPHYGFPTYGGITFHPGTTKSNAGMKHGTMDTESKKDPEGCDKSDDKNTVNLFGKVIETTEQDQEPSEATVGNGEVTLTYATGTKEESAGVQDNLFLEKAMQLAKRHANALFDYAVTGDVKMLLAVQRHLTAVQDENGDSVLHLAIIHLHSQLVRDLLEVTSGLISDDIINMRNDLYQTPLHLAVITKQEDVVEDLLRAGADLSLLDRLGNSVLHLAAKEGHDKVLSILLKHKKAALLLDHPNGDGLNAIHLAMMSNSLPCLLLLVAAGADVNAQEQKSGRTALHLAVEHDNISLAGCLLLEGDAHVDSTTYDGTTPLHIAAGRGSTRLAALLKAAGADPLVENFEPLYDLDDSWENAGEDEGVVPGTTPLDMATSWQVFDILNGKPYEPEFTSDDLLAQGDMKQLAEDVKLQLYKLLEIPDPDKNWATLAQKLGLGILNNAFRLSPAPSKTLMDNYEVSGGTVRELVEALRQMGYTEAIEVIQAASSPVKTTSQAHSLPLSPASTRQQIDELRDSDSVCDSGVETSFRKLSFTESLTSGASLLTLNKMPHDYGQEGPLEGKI

As to `CCCCC(CC)COC(=O)c1ccc(C(=O)OCC(CC)CCCC)cc1` (stereo unspecified), the compound was classed as inactive in experiment [1], in experiment [2], in [3], in [4], in [5] and in experiment [6]. Moreover, the outcome was “inactive” in experiment [7]; “inactive” in experiment [8]; “inactive” in [9]; “inactive” in experiment [10]; “inactive” in experiment [11]; “inactive” with MYC, MYC (gene 4609). The outcome in experiment [12], in experiment [13], in experiment [14], in experiment [15] and in [16] was inactive.
Broadly, the AC50 is the concentration at which the activity in the assay is half-maximal. Consider `O=C(O)c1cccc(Oc2ccccc2)c1`, for which the compound was called inactive in experiment [1], in experiment [2], in experiment [3], in experiment [4], in experiment [5] and in experiment [6]. For the same compound, the outcome in [17] is “inactive”; in experiment [8], “inactive”; in experiment [9], “inactive”; in [10], “inactive”; in [11] it was “inactive”; in the experiment with MYC, MYC (gene 4609) it was “inactive”. For the same compound, the compound was classed as inactive in [18], in [12], in experiment [19], in experiment [13], in [14] and in experiment [15]. For the same compound, the AC50 in experiment [16] is 50 µM (active).
On to `COC(=O)c1ccccc1O`, for which the result in experiment [1], in experiment [2], in experiment [3], in experiment [4], in experiment [5] and in experiment [6] was inactive. The compound was classed as inactive in experiment [7], in experiment [17], in experiment [8], in experiment [9], in experiment [10] and in [11]. For the same compound, the outcome with MYC, MYC (gene 4609) was “inactive”; in [18] it was “inactive”; in [12], “inactive”; in experiment [19] it was “inactive”; in experiment [13], “inactive”; in [14], “inactive”. Further, the call in experiment [15] and in [16] was inactive.
